Inconclusive results are not listed. Unmarked numbers belong to inactive results. Calls follow the shape of the dose curve; as a rule, active = well fitted curve in the direction sought with a large enough effect; inconclusive = small, poorly fitted or top-dose-only effect, or another doubt; inactive = no such curve, though single readings can be large or run the other way.
Molecular target: Polyunsaturated fatty acid lipoxygenase ALOX15 (Homo sapiens) (UniProt P16050)
Assay: Counterscreen qHTS for inhibitors of human arachidonate 12S-lipoxygenase (ALOX12): ALOX15 Assay; also: 0% is about no effect
Settings: purified ALOX15 enzyme activity; series mostly up to 110 µM; activity change, negative = inhibition: at the top concentration
In short: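 Xylenol orange–ferric complex formation, read as the 573 nm to 405 nm absorbance ratio, tracks product from 50 uM arachidonic acid turned over for 30 min at RT. Enzyme is 40 nM ALOX15, pH 7.5 HEPES buffer, compound-preincubated 15 min.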

Polyunsaturated fatty acid lipoxygenase ALOX15 (Homo sapiens), sequence (P16050 whole entry, looked up): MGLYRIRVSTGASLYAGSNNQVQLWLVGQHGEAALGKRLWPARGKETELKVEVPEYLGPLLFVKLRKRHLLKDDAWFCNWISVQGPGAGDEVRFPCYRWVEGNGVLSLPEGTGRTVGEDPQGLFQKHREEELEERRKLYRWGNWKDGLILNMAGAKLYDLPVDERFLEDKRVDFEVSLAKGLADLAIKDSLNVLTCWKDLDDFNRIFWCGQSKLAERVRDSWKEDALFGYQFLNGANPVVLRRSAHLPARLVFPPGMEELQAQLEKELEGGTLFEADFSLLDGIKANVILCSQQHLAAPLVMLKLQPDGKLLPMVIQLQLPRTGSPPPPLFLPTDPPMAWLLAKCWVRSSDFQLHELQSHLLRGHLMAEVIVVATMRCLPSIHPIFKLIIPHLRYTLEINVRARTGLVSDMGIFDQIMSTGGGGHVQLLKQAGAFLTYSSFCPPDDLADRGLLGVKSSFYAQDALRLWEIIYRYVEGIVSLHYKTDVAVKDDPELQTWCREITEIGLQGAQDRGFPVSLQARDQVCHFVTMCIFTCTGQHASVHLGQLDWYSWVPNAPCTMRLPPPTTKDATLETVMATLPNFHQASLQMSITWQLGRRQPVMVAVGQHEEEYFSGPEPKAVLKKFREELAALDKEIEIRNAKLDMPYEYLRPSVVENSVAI

Compound | activity change, negative = inhibition
CC1CCCN1c1ncnc2c1CN(C1CCCNCC1)C(=O)CN2C (configuration not stated) | -14.6% [at 146 µM]
CN1CC(=O)N(C2CCNC2)Cc2c(NCC3CCCCC3)ncnc21 (configuration not stated) | -16.9%
COc1ccc(CN2CCC3(Cc4ccccc4CNC3=O)C2)c(O)c1 (configuration not stated) | 0.0915%
O=C1NCc2ccccc2CC12CCN(Cc1c(Cl)cncc1Cl)C2 (configuration not stated) | 7.44%
COc1cccc(CNc2ncnc3c2CN(C2CCCNCC2)C(=O)CN3C)c1 (configuration not stated) | -3.38%
c1ccc2c(c1)COC1(CCNC1)CN2CC1CCCC1 (configuration not stated) | 0.378% [at 146 µM]
O=C(c1ccccc1F)N1CCn2c(nnc2C2CCNCC2)C1 | 0.837% [at 146 µM]
COc1cccc(N2C(=O)NC(=NC3CCCCC3)C23CCN(CC2CC2)CC3)c1 | -19.5%
O=C1NCc2ccccc2CC12CCCN2Cc1cccc(O)c1 (configuration not stated) | -11.9% [at 146 µM]
NCc1ccc(-c2ccc(F)cc2)cc1 | 16.7% [at 146 µM]
c1cncc(CN2CCn3c(nnc3C3CCCNC3)C2)c1 (configuration not stated) | -7.62% [at 146 µM]
CCC(=O)N1Cc2ccccc2CC2(CCCN(CC3CCNC3)C2)C1 (configuration not stated) | -19.7% [at 146 µM]
COc1ccc2c(c1)CCCN2C1CNC1 | -22.1% [at 233 µM]
O=C(c1ccccc1)N1CCn2c(nnc2C2CCNCC2)C1 | -2.91% [at 146 µM]
Cc1noc(C)c1C(=O)N1CCN(c2ccc(Cl)nn2)C(=O)C1 | -19.1% [at 146 µM]
NCCC(=O)N1CCCC2(Cc3ccccc3CN2C(=O)c2ccccc2)C1 (configuration not stated) | -7.74%
CC(C)OCCCNC(=O)c1cc(C2CC2)nc2onc(C3CCCN3)c12 (configuration not stated) | -5.04%
CN1CC(=O)N(C2CCCNC2)Cc2c1ncnc2N1CCc2ccccc2C1 (configuration not stated) | 1.42%
COC[C@@H]1CCCN1c1ncnc2c1CN(C1CCCNCC1)C(=O)CN2C (some centres not stated) | -17.6%

Compound | activity change, negative = inhibition
COc1cccc(N2C(=O)NC(=NC3CCCCC3)C23CCCN(C(=O)c2ccccc2)C3)c1 (configuration not stated) | -4.65%
O=C1NCc2ccccc2CC12CCN(Cc1cccc(F)c1F)C2 (configuration not stated) | -14.8% [at 146 µM]
COc1ccc(N2CC3CCC(C2)N3[S+](C)(=O)[O-])cc1 | -3.15% [at 146 µM]
CNC(=O)c1cn2c(n1)CN([S+](C)(=O)[O-])CC2 | -5.06% [at 146 µM]
CCNc1ncnc2c1CN(C1CCCNC1)C(=O)CN2C (configuration not stated) | -1.16% [at 146 µM]
O=C1NCc2ccccc2CC12CCN(Cc1cccc(F)c1F)CC2 | -27.9%
NCC(=O)N1Cc2ccccc2CC2(CCCCN2CC2CCOCC2)C1 (configuration not stated) | -24.1%
CN(C)CCC(=O)N1Cc2ccccc2CC2(CCCCN2CC2CCOCC2)C1 (configuration not stated) | -26.4%
C[S+](=O)([O-])N1Cc2ccccc2OC2(CCN(C(=O)c3ccc(N)nc3)CC2)C1 | -15.1%
CN1CC(=O)N(C2CCNCC2)Cc2c(NC3CCCCCC3)ncnc21 | -8.58%
COc1cccc(N2C(=O)NC(=NC3CCCCC3)C23CCCN(Cc2cccnc2)C3)c1 (configuration not stated) | -1.65%
COCCCNc1nc2c(S(=O)(=O)c3c(C)cc(C)cc3C)nnn2c2ccccc12 | -27.7%
O=C(N1CCOCC1)N1CCN(c2ccc(Cl)nn2)C(=O)C1 | -10.6% [at 146 µM]
CCC(CC)Nc1ncnc2c1CN(C1CCCNCC1)C(=O)CN2C (configuration not stated) | 0.531%
O=C(O)CCCC(=O)N1Cc2ccccc2CC2(CCCN(Cc3ccncc3)C2)C1 (configuration not stated) | -23%
Cn1nc(C2CCCNC2)c2c(C(=O)NC3CC3)cc(C3CC3)nc21 (configuration not stated) | -5.86% [at 146 µM]
O=c1n(-c2cccc(Cl)c2)nc2n1CCN([S+](=O)([O-])c1ccccc1)C2 | -1.83%
Cc1cccc(CN2CCCC23Cc2ccccc2CNC3=O)c1 (configuration not stated) | -11% [at 146 µM]

— PubChem BioAssay AID1671192 (National Center for Advancing Translational Sciences (NCATS), 2021)
